Records with an inconclusive call do not appear. The source made the active and inactive calls. Calls follow the shape of the dose curve; as a rule, active = well fitted cell-killing curve with a large enough effect; inconclusive = small, poorly fitted or top-dose-only effect, or effect the other way; inactive = flat fitted curve, though single readings scatter. *1 amine or outer side, *2 acyl side, *3 side chain or, on linkers, in order; H or OH if unused. Where a SMILES comes first, the peptide text is derived from it. Bridges are numbered along the chain shown (N, C = ends). [ ]: non-standard residue; d: D form. The star is where a group is joined. ξ: configuration not given here. ξhTyr(3S-OH,4S-OH,3'-OSO3H) = NC(C(=O)O)[C@H](O)[C@@H](O)c1ccc(O)c(OS(=O)(=O)O)c1; Orn(4R-OH,5R-OH) = O=C([C@H](C[C@@H](O)[C@@H](O)N[*:3])N[*:1])[*:2]; X2 = CCCCCOc1ccc(-c2cc(-c3ccc(C(=O)*)cc3)no2)cc1; X3 = C[C@H]1CN([*:1])C(C(=O)[*:2])[C@H]1O; ξGln(3R-OH) = NC(=O)C[C@@H](O)C(N)C(=O)O; ξPro(4R-OH) = O=C(O)C1C[C@@H](O)CN1; ξThr(3R) = C[C@@H](O)C(N)C(=O)O
Assays:
Assay in all cases: Primary qHTS to identify gynecologic anti-cancer compounds using libraries of approved drugs and bioactive compounds (AID 1345084); also: nearly all actives have a fitted effect of over 55% in size
Conditions in all cases: Gynecologic cancer cell panel viability, ATPlite luminescence, 48 h; series mostly up to 57.5 µM
OV90 = system: OV90
Procedure, shortened: (§1)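 In this quantitative HTS, cell killing is estimated from loss of ATP-dependent luciferase light. Cells see five compound concentrations over a 48 h exposure.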

PA-1 = system: PA-1
Procedure, shortened: as §1

SKOV3 = system: SKOV3
Procedure, shortened: as §1

Tov-21-G = system: Tov-21-G
Procedure, shortened: as §1

Tov112D = system: Tov112D
Procedure, shortened: as §1

Measured: Potency

CC1=C(C(=O)OC2OC(COC3OC(CO)C(O)C(O)C3O)C(O)C(O)C2O)C(C)(C)CCC1 (stereo not given)
inactive: all assays above

CCNC(=O)OC1CCN(c2nncc3cc(OC)c(OC)cc23)CC1
inactive: all assays above

CC1=CC23[C@H](C=C(C(=O)O)[C@@H]2COC(=O)[C@]3(O)CO)[C@@H]1C (stereo not given in full)
inactive: all assays above

C=C1CCC[C@]2(C)CC[C@@](O)(C(=C)C(=O)O)C[C@@H]12
inactive: all assays above

CC1=CC(=O)CC(C)(C)C1CCC(C)O[C@@H]1O[C@H](CO)[C@@H](O)[C@H](O)[C@H]1O (stereo not given in full)
inactive: all assays above

C=C1CC2C3(C)C=CC(=O)OC(C)(C)C3CC(OC(C)=O)C2(C)C2C(=O)OC(C)C(=O)C12C (stereo not given)
inactive: all assays above

COc1c2c(c(C)c3c1C(=O)OC3)OC1(C)CC(O)C34OC(OC)(CCC3(C)C1C2)OC4(C)CO (stereo not given)
inactive: all assays above

N#CN1CCC[C@@H](n2nc(-c3ccc(Oc4ccc(F)cc4F)cc3)c(C(N)=O)c2N)C1
inactive: all assays above

Cc1cn2cc(CC(=O)N3CCC4(CC3)CN(Cc3ccc(-n5nccn5)cc3Cl)C4)nc2s1
inactive: all assays above

O=C(/C=C/c1ccc(O)cc1)OC[C@@]1(O)C=C[C@@H]2C(C(=O)O)=CO[C@@H](O[C@@H]3O[C@H](CO)[C@@H](O)[C@H](O)[C@H]3O)[C@@H]21
inactive: all assays above

CC[C@@H]1C(=O)O[C@]23C=C[C@@H]4C(C(=O)OC)=CO[C@H](O[C@@H]12)[C@@H]43
inactive: all assays above

CCCSc1nc(NC2CC2c2ccc(F)c(F)c2)c2nnn(C3CC(OCCO)C(O)C3O)c2n1 (stereo not given)
inactive: all assays above

CC1=C(CO)CC(C(C)C2CCC3C4CC=C5CC(OC6OC(COC7OC(CO)C(O)C(O)C7O)C(O)C(O)C6O)CC(O)C5(C)C4CCC23C)OC1=O (stereo not given)
inactive: all assays above

CC1(C)OC(=O)C=C[C@@]2(C)C1CC(=O)[C@]1(C)C2CC[C@@]2(C)[C@H](c3ccoc3)OC(=O)[C@H]3O[C@]321 (stereo not given in full)
inactive: all assays above

CC1=C2C3OC(=O)C(C)C3(O)CCC2(C)CCC1 (stereo not given)
inactive: all assays above

C[C@]1(OC(=O)/C=C/c2ccccc2)C[C@@H](O)[C@]2(O)C=CO[C@@H](O[C@@H]3O[C@H](CO)[C@@H](O)[C@H](O)[C@H]3O)[C@@H]21
inactive: all assays above

C[C@]12CC[C@@H]3c4ccc(O)cc4CC[C@H]3[C@@H]1C[C@@H](O[C@@H]1O[C@H](C(=O)O)[C@@H](O)[C@H](O)[C@H]1O)[C@@H]2O
inactive: all assays above

CCCCCOc1ccc(-c2cc(-c3ccc(C(=O)N[C@H]4C[C@@H](O)[C@@H](O)NC(=O)C5[C@@H](O)[C@@H](C)CN5C(=O)C([C@H](O)CC(N)=O)NC(=O)C([C@H](O)[C@@H](O)c5ccc(O)c(OS(=O)(=O)O)c5)NC(=O)C5C[C@@H](O)CN5C(=O)C([C@@H](C)O)NC4=O)cc3)no2)cc1 (stereo partly drawn) (X2-[Orn(4R-OH,5R-OH)][ξThr(3R)][ξPro(4R-OH)][ξhTyr(3S-OH,4S-OH,3'-OSO3H)][ξGln(3R-OH)][X3]; lactam 1-C)
inactive: all assays above

CC1=C(CCC(C)O[C@@H]2O[C@H](CO)[C@@H](O)[C@H](O)[C@H]2O)C(C)(C)CC(O)C1 (stereo not given in full)
inactive: all assays above

COC(=O)C1=COC(OC2OC(CO)C(O)C(O)C2O)C2C(COC(=O)/C=C/c3ccc(O)cc3)C(O)C(O)C12 (stereo not given)
inactive: all assays above

CC(C)C1NC(=O)C2CCCN2C1=O (stereo not given)
inactive: all assays above
